Screening results: PubChem BioAssay, National Center for Advancing Translational Sciences (NCATS)
DT40 TDP1 CPT: qHTS for Inhibitors of human tyrosyl-DNA phosphodiesterase 1 (TDP1): qHTS in cells in presence of CPT. Potency, µM (highest dose often 46.2 µM), for inactives: at the top dose activity change, negative = growth inhibition, actives largely listed as inhibitors. actives 12% (n = 420,000). chicken DT40 Tdp1-/-;hTDP1 cells + 20 nM CPT, ATP luminescence, 48 h; also: % is scaled to controls: 0 for no effect and ±100 for the full control effect; nearly all actives have a fitted effect of over 55% in size
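Cell growth measured by CellTiter-Glo luminescence after a minimum 48 h, 37 C compound exposure with 20 nM CPT in Tdp1-knockout DT40 cells stably expressing hTDP1, seeded 400/well; qHTS titration format.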
ClpP mod: qHTS Assay for Activators of ClpP; ATP-dependent Clp protease proteolytic subunit (Bacillus subtilis (strain 168)), P80244; purified B. subtilis ClpP, FRET peptide cleavage, 20 min; Potency, µM (series often up to 57.5 µM), without a hit: top-dose activity change, negative = active; actives 1.9% (n = 340,000); AID 651965, 2013; active = well fitted falling curve with a large enough effect; inconclusive = small, poorly fitted or top-dose-only effect; inactive = no such curve, though single readings can be large or run the other way; also: the source files actives as falling curves though it sought activators and does not explain the sign; nearly all actives have a fitted effect of over 65% in size
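Buffer: 100 mM Tris/HCl pH8, 100 mM KCl, 0.05% low protease BSA, 2.5% glycerol, 0.01% Tween-20. ClpP 10 microg/mL final; 20 min RT; delta FRET normalized to ADEP and DMSO controls.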
TDP1 block: qHTS Assay for Inhibitors of Tyrosyl-DNA Phosphodiesterase (TDP1). Tyrosyl-DNA phosphodiesterase 1 (Homo sapiens), Q9NUW8. recombinant TDP1, AlphaScreen DNA substrate cleavage. Potency, µM (highest dose often 130 µM), for the others: top-dose activity change, negative = inhibition, usual class: inhibitors. actives 0.28% (n = 350,000). AID 485290, 2010; also: % is scaled to controls: 0 for no effect and ±100 for the full control effect; nearly all actives have a fitted effect of over 40% in size
Target sequence (Q9NUW8 whole entry, looked up): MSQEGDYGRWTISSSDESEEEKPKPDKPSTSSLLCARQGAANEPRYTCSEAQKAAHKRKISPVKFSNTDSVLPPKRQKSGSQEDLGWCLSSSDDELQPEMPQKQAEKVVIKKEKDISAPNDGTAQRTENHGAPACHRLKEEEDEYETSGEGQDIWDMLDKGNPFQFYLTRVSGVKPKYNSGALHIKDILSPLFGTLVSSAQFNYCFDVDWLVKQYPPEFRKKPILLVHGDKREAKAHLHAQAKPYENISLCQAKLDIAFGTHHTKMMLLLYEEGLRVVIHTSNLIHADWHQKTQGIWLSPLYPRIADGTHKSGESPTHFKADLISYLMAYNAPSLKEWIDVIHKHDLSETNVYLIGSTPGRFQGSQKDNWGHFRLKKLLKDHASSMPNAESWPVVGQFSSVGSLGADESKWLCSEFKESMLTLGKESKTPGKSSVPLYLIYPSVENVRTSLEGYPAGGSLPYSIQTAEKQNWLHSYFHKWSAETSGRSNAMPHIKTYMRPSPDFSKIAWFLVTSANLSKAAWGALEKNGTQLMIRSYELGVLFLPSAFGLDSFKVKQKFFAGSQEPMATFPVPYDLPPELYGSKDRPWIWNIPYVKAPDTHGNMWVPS
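Signal: AlphaScreen proximity between streptavidin donor and anti-FITC acceptor beads on intact substrate. Reaction: Tdp1 1 nM, substrate 15 nM final, 5 min RT after 15 min compound preincubation.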
DT40 TDP1 no CPT: qHTS for Inhibitors of human tyrosyl-DNA phosphodiesterase 1 (TDP1): qHTS in cells in absence of CPT; DT40 Tdp1-/- hTDP1 cells, no CPT, ATP luminescence, 48 h; Potency, µM (series often up to 46.2 µM), for inactives: at the top dose activity change, negative = growth inhibition, most hits filed as inhibitors; actives 15% (n = 420,000); AID 686978, 2013; also: % is scaled to controls: 0 for no effect and ±100 for the full control effect; nearly all actives have a fitted effect of over 55% in size
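A cellular qHTS used chicken DT40 cells lacking endogenous Tdp1 but carrying stably transfected human TDP1. Compounds were applied without camptothecin, and cell growth kinetics were judged by ATP-dependent luminescence after ≥48 hr.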
* marks the source's active call; other numbers are inactive results; ? = inconclusive; . = not tested or not shown; ! = not active in a repeat; [ ] = another dose, or the depositor's remark. Compounds with a hit are over-represented: about 17% of the library has one in this group of screens. Unless noted, calls follow the shape of the dose curve; as a rule, active = well fitted curve in the direction sought with a large enough effect; inconclusive = small, poorly fitted or top-dose-only effect, or another doubt; inactive = no such curve, though single readings can be large; an effect the other way counts as inactive or inconclusive. Potency is read from the fitted curve at half-maximal effect.

SMILES	DT40 TDP1 CPT	ClpP mod	TDP1 block	DT40 TDP1 no CPT
O=C(Nc1cccc(F)c1)c1c(O)c2ccccc2[nH]c1=O	-10%	?	.	-18%
Cc1cc(/C=C2\C=Cc3ccccc32)cc(C)c1N	?	3%	.	?
CCN(CC)C1CC(=O)N(c2cccc(C)c2)C1=O (centres undefined)	.	.	3%	.
CCOC(=O)c1c(NC(=O)COc2ccccc2)sc2c1CC(C)(C)NC2(C)C	?	.	5%	16µM*
Cn1c(/C=C/c2ccc(Br)cc2)c([N+](=O)[O-])c(=O)n(C)c1=O	8.2µM*	2%	.	12µM*
COCC(=O)N1CCCC(C(=O)c2ccc(-c3ccccc3)c(F)c2)C1 (centres undefined)	21µM*	-1%	3%	15µM*
CS(=O)(=O)c1ccccc1C(=O)NC1CCCc2ccccc21 (centres undefined)	6%	.	-8%	4%
Fc1ccc(NC(=S)N2CCCN(c3ccc(C(F)(F)F)cn3)CC2)c(F)c1	16µM*	-15%	0%	18µM*
COc1ccc(C2=NN(CN3C(=O)C(=O)c4ccccc43)C(c3ccc(C)cc3)C2)cc1 (centres undefined)	18µM*	4%	10%	?
O=c1nc2n(Cc3ccccc3)c3ccccc3cc-2c(=O)[nH]1	.	.	4%	.
CC(C)OCCCN1C(=O)c2[nH]nc(-c3ccccc3O)c2C1c1ccc(OCc2ccccc2)cc1 (centres undefined)	15µM*	-11%	11%	12µM*
Cc1ccc(N(O)C(C)(C)C)cc1	23µM*	-1%	.	16µM*
Cc1ccc2[nH]c3c(=O)n(N)c(=O)[nH]c3c2c1	-2%	.	6%	-6%
CCCN(C(=O)c1noc2c1COc1ccc(C)cc1-2)c1ccc(Cl)c(Cl)c1	.	-3%	4%	.
O=C1NC[C@H](Cc2ccccc2)N(C[C@@H]2CCCN2C[C@H](Cc2ccc(O)cc2)N2C[C@H](Cc3ccc(O)cc3)N(CCc3ccccc3)C(=O)C2=O)C1=O	3%	2%	.	-5%
O=C(NCc1cccs1)C1CC(c2ccccc2O)=NO1 (centres undefined)	21µM*	-6%	1%	?
O=C(/C=C/c1ccc(F)cc1)NCCCN1CCN(CCCNC(=O)/C=C/c2ccc(F)cc2)CC1	?	0%	3%	26µM*
CCCCCC(=O)N1C[C@@H](O)[C@H](n2cc(-c3ccc(F)cc3)nn2)C[C@@H]1c1ccccc1	23µM*	-1%	.	10µM*
CCn1cc(C(=O)O)c(=O)c2cc(F)c(N3CCN(C(=S)NC(=O)c4c(OC)cccc4OC)CC3)cc21	18µM*	.	-3%[0.0935 µM]	26µM*
CCOc1ccc2oc(=O)cc(CN3CCN(Cc4ccc(C)cc4)CC3)c2c1	23µM*	-7%	0%	15µM*
Cc1occc1C(=O)Nc1ccc([N+](=O)[O-])cc1Br	1.3µM*	0%	1%	29µM*
CCN1C(=O)c2ccccc2Sc2ccc(NC(=O)Nc3cccc([N+](=O)[O-])c3C)cc21	21µM*	-3%	7%	?
COc1ccc(C2c3c(ncn(CCc4ccccc4)c3=N)Oc3ccc4ccccc4c32)cc1OC (centres undefined)	.	.	4%	.
C=CCNC(=O)/C(C#N)=C/c1c(N2CCN(c3cccc(Cl)c3)CC2)nc2c(C)cccn2c1=O	?	1%	.	?
O=C(Cc1ccccc1)Nc1cc([N+](=O)[O-])ccc1N1CCOCC1	-20%	1%	5%	-12%
SMILES	DT40 TDP1 CPT	ClpP mod	TDP1 block	DT40 TDP1 no CPT
COc1cc(/C=C(\C#N)c2nc3ccc(C)cc3[nH]2)ccc1OC(C)C	?	4%	2%	-12%
CC(=O)c1ccc(NC(=O)CSc2n[nH]c(-c3cccnc3)n2)cc1	26%	.	-6%	-10%
COc1cc(CN2CCC(n3nccc3NC(=O)C3CC3)CC2)cc(OC)c1	-3%	0%	2%[56.1 µM]	-2%
Cc1ccc(Cn2c(C(CO)Nc3nc(-c4ccc(F)cc4)cs3)nc3ccccc32)cc1 (centres undefined)	?	-1%	.	16µM*
Cc1cc(C)n(C(N)=NC(=O)c2ccccc2)n1	6%	0%	.	0%
CCOc1cc(NC(=O)c2ccccn2)c(OCC)cc1NC(=O)c1ccc(Cl)cc1	1.5µM*	2%	.	1.2µM*
CC(C)C(NC(=O)C1CCCCC1)C(=O)N1CCN(c2ccc(F)cc2)CC1 (centres undefined)	13µM*	-3%	5%	16µM*
COc1ccccc1N1CCN(C(CNC(=O)C(=O)NCc2ccc(F)cc2)c2cccnc2)CC1 (centres undefined)	8.2µM*	-3%	9%	5.8µM*
CC(C)CCNC(=O)c1onc(CSc2nc3ccccc3[nH]2)c1C(=O)NCCC(C)C	?	3%	.	16µM*
O=C1/C(=C/c2cccnc2)Sc2ccccc21	26µM*	2%	4%	?
Cc1nn(-c2ccccc2)c(C)c1CC(=O)NCC1Cc2cc(-c3cncnc3)ccc2O1 (centres undefined)	7%[9.04 µM]	.	.	-9%
CCOC(=O)c1c(C)[nH]c(CCC(=O)Nc2c(Cl)cc(OC)cc2OC)c1C	?	-5%	11%	?
Fc1ccc(Nc2ncnc3ccc(-c4ccoc4)cc23)cc1	15µM*	.	.	?
Cc1cc(C(=O)N2CCN(S(=O)(=O)c3ccccc3)CC2)c(C)o1	23µM*	-3%	2%	?
Cc1ccc(/C=C2\CCCC3=C2NC(=S)NC3c2ccc(C)cc2)cc1 (centres undefined)	-48%	16µM*	0%	?
CC(=O)N1CCc2c(sc3c2c(=O)n(-c2ccc(F)cc2)c(=O)n3Cc2ccc(C#N)cc2)C1	0%	0%	6%	?
CC(C)[C@@H](CC(=O)N[C@@H]1CCCC[C@H]1C(=O)N[C@H](CC(=O)N[C@@H](CCC(=O)O)CC(=O)O)Cc1ccccc1)NC(=O)C[C@H](CO)NC(=O)[C@@H]1CCCC[C@H]1N	.	.	2%	.
COc1cccc(/C=N/NC(=O)c2ccccc2)c1OS(=O)(=O)c1ccccc1	?	1%	3%	26µM*
CSc1nc2n(n1)C(c1ccccn1)C1=C(CC(C)(C)CC1=O)N2 (centres undefined)	-13%	25µM*	2%	-10%
COC(=O)c1ccc(NC(=O)CC2C(=O)N(c3ccc(F)cc3)C(=O)N2Cc2ccc(OC)cc2)cc1 (centres undefined)	?	-1%	8%	18µM*
CCOc1ccccc1OCCOc1cccc(C(F)(F)F)c1	2%	1%	-6%	8%
Cc1ccc(C)c(C(=O)OCC(=O)Nc2cccc(S(=O)(=O)N3CCCCC3)c2)c1	18µM*	0%	2%	10µM*
CCc1ccc(NC(=O)Cn2cc(S(=O)(=O)N3CCCC3)c(S(=O)(=O)N3CCCC3)c2)cc1	-2%	3%	2%	-2%
CC(=O)Nc1ccc(S(=O)(=O)c2c(N)n(CCN3CCOCC3)c3nc4ccccc4nc23)cc1	-8%	32µM*	-2%	-5%
Cc1cccc(N2CCN(C(=O)CCNS(=O)(=O)c3cccs3)CC2C)c1 (centres undefined)	?	.	7%	21µM*
CC(C)c1ccc(Nc2nc(Nc3ccc(Cl)cc3)nc(N3CCOCC3)n2)cc1	?	3%	0%	11µM*
NC(=O)CC(NC(=O)c1ccc(Br)cc1)c1ccc(NC2CCCCCCC2)c([N+](=O)[O-])c1 (centres undefined)	16µM*	-2%	.	16µM*
C=CCSC1=N/C(=C\c2ccc(C(=O)O)cc2)C(=O)S1	1%	.	28µM*	-6%
